Assay results as given in PubChem BioAssay AID687031 (Broad Institute, 2013).
Among all 1,400 compounds or so, about 50 (4%) were called active. A selection follows. Entries with a potency or affinity are not part of this list. Values without a mark were called inactive.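 How the source made its calls: active means fitted curve reaches 30% CPE protection at or below the top valid dose, with every test run called active; inconclusive means test runs disagree, some active and some not; inactive means every test run inactive, including effects in the wrong direction.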

assay: antiviral rescue of DENV2-infected BHK-21 cells – cell-based, ATP luminescence, cherry-pick, dose response (AID 687031); conditions: BHK-21 DENV2 CPE protection, 5 d; series mostly up to 19.5 µM; CPE protection (higher = active): at the top concentration;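 further: 0% = infected DMSO wells and 100% = uninfected cell wells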

| SMILES | CPE protection (higher = active) |
| --- | --- |
| COc1ccc(C(CCN2CCOCC2)c2c(OC)cc(OC)c3c(C)cc(=O)oc23)cc1 (stereo not drawn) | 27.1% |
| CN1C[C@@H]2[C@@H]3C(=O)N(Cc4ccccc4)C(=O)[C@@H]3[C@](C)(C1=O)N2C(=O)c1ccc(C(C)(C)C)cc1 | 8.78% |
| Cc1ccc(S(=O)(=O)N2CCN(C(=O)COC(=O)Cc3ccc(Cl)cc3)CC2)c(C)c1 | -8.53% |
| O=C(c1ccccc1Cc1ccccc1)N1CCN(S(=O)(=O)c2ccccc2)CC1 | 0.551% |
| O=C1[C@@H](Oc2ccccc2)[C@@H](c2ccncc2)N1c1ccncc1 | -3.03% |
| Cc1ccc2ccc(C(Nc3ccccc3)c3ccccc3)c(O)c2n1 (stereo not drawn) | -6.24% |
| Cc1ccc(CNC(=O)C2CCC(=O)N(CCc3ccccn3)C2)s1 (stereo not drawn) | -1.35% |
| Cc1cccc(N2CCN(C(C(=O)NCc3ccccc3)c3ccc(F)cc3)CC2)c1C (stereo not drawn) | -8.34% |
| CC1(C)CC(=O)N(CC(=O)O)c2ccccc2S1(=O)=O | -20.4% |
| CCNC(=O)C[C@H]1CC[C@@H]2[C@H](COC[C@H](O)CN2Cc2ccc(Cl)c(Cl)c2)O1 | 12.1% |
| Cc1noc(C)c1S(=O)(=O)Nc1ccc2c(c1)C(=O)N([C@@H](C)CO)C[C@@H](C)[C@@H](CN(C)C(=O)Nc1ccccc1)OCCCC[C@@H](C)O2 | 34% [at 10 µM] |
| Cc1noc(C)c1S(=O)(=O)Nc1ccc2c(c1)C(=O)N([C@H](C)CO)C[C@H](C)[C@H](CN(C)C(=O)Nc1ccccc1)OCCCC[C@@H](C)O2 | 7.27% |
| CNc1cc(-c2ccc(O)cc2C)ncn1 | -18% |
| O=C(C1CCOCC1)N1CC[C@@H]2[C@H]1c1cc(-c3cccc(F)c3)ccc1N[C@@H]2CO | -4.08% |
| O=C(C1CC1)N1CC[C@@H]2[C@H]1c1cc(-c3ccc(F)cc3)ccc1N[C@@H]2CO | 19.9% |
| Cc1ccc(S(=O)(=O)c2nnn3c2nc(N2CCOCC2)c2ccccc23)cc1C | 18.2% |
| CCCN(CC(=O)Nc1ccccc1C)C(=O)C1CCN(S(=O)(=O)c2ccc(C)c(C)c2)CC1 | 6.3% |
| CCC(C)(C)C1CCc2[nH]nc(C(=O)NCc3ccccn3)c2C1 (stereo not drawn) | 13.8% [at 10 µM] |
| O=C(NCc1ccccn1)C(=O)NCC1OCCN1S(=O)(=O)c1ccc(Br)cc1 (stereo not drawn) | -4.64% |
| COc1ccc(CN(C)C[C@H]2OCCCC[C@@H](C)Oc3ccc(NC(=O)NC(C)C)cc3C(=O)N([C@H](C)CO)C[C@H]2C)cc1 | 13.6% [at 21 µM] |
| CN1c2ccc(-c3cccc(F)c3)cc2[C@H]2[C@H](CCN2C(=O)Cc2cccnc2)[C@H]1CO | -9.94% |
| O=C(C1CCOCC1)N1C[C@@H]2[C@H](c3ccccc31)[C@H](CO)N2C(=O)c1ccccc1 | -12.7% |

| SMILES | CPE protection (higher = active) |
| --- | --- |
| CC(C)NC(=O)N1C[C@H]2[C@@H](c3ccccc31)[C@@H](CO)N2C(=O)c1ccccn1 | 6.1% |
| COc1ccc2ccccc2c1/C=N/NC(=O)c1ccccc1F | 3.87% |
| Cc1ccccc1S(=O)(=O)N1CC[C@H]2[C@@H](CO)N(C)c3ccc(Br)cc3[C@H]21 | 2.06% |
| CCOc1ccc2[nH]c3ncccc3c(=O)c2c1 | -4.21% |
| CC1(C(=O)NCc2cccs2)Cc2c(-c3cccc(C(F)(F)F)c3)ccnc2O1 (stereo not drawn) | 17% |
| CCc1nnc(NC(=O)c2ccc(F)c(S(=O)(=O)N3CCCCC3)c2)s1 | -19.2% |
| CN(C)CC(=O)Nc1ccc2c(c1)[C@H]1C[C@H](CC(=O)NC3CCCCC3)O[C@@H](CO)[C@H]1O2 | 0.976% |
| O=C(C[C@H]1C[C@@H]2c3cc(NC(=O)CC4CC4)ccc3O[C@@H]2[C@H](CO)O1)NCc1ccccc1 | -5.22% |
| Cc1ccc(NCC(=O)N/N=C/c2cccc(Br)c2)cc1 | 7.97% |
| CCCCCC(=O)N1C[C@@H](n2cc(C3CC3)nn2)[C@H](O)C[C@@H]1c1ccccc1 | -7.51% |
| Cc1ccccc1CN1C(=O)CN(S(C)(=O)=O)CC1(C)C(=O)NCc1ccccc1 (stereo not drawn) | -24.2% |
| COCCNC(=O)C1CCC(CNS(=O)(=O)c2ccc(F)cc2)CC1 (stereo not drawn) | -10.5% |
| CC(=O)Nc1cccc(C(=O)OC(C)C(=O)NC(=O)NC2CCCCC2)c1 (stereo not drawn) | -3.28% |
| CCOC(=O)C1=C(C)NC(=O)NC1c1ccc(N(C)C)cc1 (stereo not drawn) | -0.681% |
| N#C[C@@H]1[C@H](c2ccc(-c3ccccc3F)cc2)[C@H](CO)N1C(=O)C1CC1 | -0.808% [at 21 µM] |
| CCN(CC(=O)Nc1c(F)cccc1F)C(=O)C1CCN(S(=O)(=O)c2ccc(F)cc2)CC1 | -5.16% |
| Cc1ccc(S(=O)(=O)N2CCOCC2)cc1NC(=O)CN(C)CC(=O)Nc1cccc(F)c1 | -5.13% |
| COc1ccc(-c2cc(C(=O)NCCCN3CCCC3=O)c3ccccc3n2)cc1 | -27.2% |
| CSc1cccc(NC(=O)CC2Oc3ccccc3NC2=O)c1 (stereo not drawn) | -0.118% |
| CCOc1ccc(N(CC(=O)NC2CCCC(C)C2C)S(=O)(=O)c2c(C)noc2C)cc1 (stereo not drawn) | -13.2% |
| Cn1c(=O)c2[nH]c(CCCCc3nc4ccccc4[nH]3)nc2n(C)c1=O | 6.76% |
| Nc1ccc(CC(N)c2csc(Nc3cc(Oc4ccccc4)ncn3)n2)cc1 (stereo not drawn) | -9.32% |

| SMILES | CPE protection (higher = active) |
| --- | --- |
| COc1ccc(CC(N)c2csc(NC(=O)c3ccc(OC)cc3)n2)cc1 (stereo not drawn) | -8.87% |
| CC(C)SCc1cc(N2CCCC2)nc(-c2ccccc2)n1 | -9.75% |
| COc1ccccc1-c1noc2c1C(=O)N(Cc1cn(Cc3ccccc3)nn1)CC2 | 6.91% |
| COc1ccc2ccccc2c1-c1sc(Nc2ccccc2)n[n+]1-c1ccc(F)cc1 | -20% |
| CNC[C@@H]1OCCCC[C@H](C)Oc2ccc(NS(=O)(=O)c3c(C)noc3C)cc2C(=O)N([C@@H](C)CO)C[C@@H]1C | 4.03% |
| CC1CCCCC12NC(=O)N(CC(=O)NCc1cccs1)C2=O (stereo not drawn) | 2.88% |
| O=C(NCc1cccs1)c1cccc(Nc2nc3ccc(Br)cc3[nH]2)c1 | -1.49% |
| CN(Cc1ccccc1)CC1CCCN(CCc2ccccc2F)C1 (stereo not drawn) | 3.08% |
| CC(C)Cc1ccc(C(C)C(N)=NCCc2ccccc2)cc1 (stereo not drawn) | 21.7% |
| CCN(C)C1CN(Cc2cn(Cc3ccc(F)cc3)nn2)S(=O)(=O)C1 (stereo not drawn) | -3.5% |
| CCOc1ccc(Oc2nc(NCC(C)C)nc(OC)n2)nn1 | -24.7% |
| O=C(NC(C(=O)N1CCCC1C(=O)NC1CCCC1)c1ccccc1)c1cccs1 (stereo not drawn) | -11.5% |
| NS(=O)(=O)c1ccc(CCNC(=O)C2CCCN2C(=O)c2cccs2)cc1 (stereo not drawn) | -11.5% |
| CCC(=O)N1CC2(C1)CN(C(=O)Nc1ccc(F)cc1)[C@H](CO)c1c2c2ccc(OC)cc2n1C | 5.8% |
| Cc1ccc(-c2nc(N3CCN(C)CC3)c3ccccc3n2)cc1 | 12.5% |
| COc1ccc(/C=N/NC(=O)c2nc(-c3ccccc3)n(-c3ccccc3)n2)cc1OC | 6.48% |
| CCNC(=O)C[C@H]1CC[C@H]2[C@@H](COC[C@H](O)CN2C(=O)c2cccnc2)O1 | 24.6% |
| CCCNC(=O)C[C@H]1CC[C@@H]2[C@H](COC[C@H](O)CN2C(=O)CC)O1 | 36.8% |
| Cc1ccc(SCCN2CCC(NC(=O)OCc3ccccc3)CCC2=O)cc1 (stereo not drawn) | -8.36% |
| Cc1ccc(S(=O)(=O)Nc2ccc3c(c2)C(=O)N([C@@H](C)CO)C[C@@H](C)[C@H](CN(C)S(=O)(=O)c2ccc(Cl)cc2)OCCCC[C@@H](C)O3)cc1 | -29.8% |
| CCc1cc(=O)oc2cc(OCC(=O)NC3CC(C)(C)NC(C)(C)C3)ccc12 | 3.18% |
| Cc1cc(OCC(=O)NC2CC(C)(C)NC(C)(C)C2)c(C)cc1Br | -5.56% |

| SMILES | CPE protection (higher = active) |
| --- | --- |
| CC1(C(=O)NCc2ccccc2)CN(S(C)(=O)=O)CC(=O)N1CCc1ccc(O)cc1 (stereo not drawn) | -2.07% |
| CC(C)CC1NC(=O)c2ccccc2-n2c1nc1ccccc1c2=O (stereo not drawn) | -9.6% |
| Cc1ccc(S(=O)(=O)N(C)CC(=O)Oc2ccc(-c3nnco3)cc2)cc1 | -21.8% [at 10 µM] |
| N#Cc1cc2cc3c(cc2nc1Cl)OCCO3 | -12.1% |
| CCN(CC)C1CCN(Cc2c(C(=O)N3CCCCCCC3)nc3ccc(Cl)cn23)C1 (stereo not drawn) | -11.9% |
| O=C(CN1CCc2cc3c(cc2C1)OCCCO3)Nc1ccccc1 | 17.2% |
| CN(C)CCCNc1cc(O)c2ncccc2c1 | -6.23% |
| C/C=C/c1ccc([C@@H]2[C@@H](CO)N(C(C)=O)[C@@H]2CNC(=O)CC2CC2)cc1 | 4.22% [at 21 µM] |
| O=C(NCC1CC1)c1onc(CSc2ccc(F)c(F)c2)c1C(=O)NCC1CC1 | 10.7% |
| COc1cc(C)nc(N2CCC(C(=O)NCC3CCCO3)CC2)n1 (stereo not drawn) | 18.9% |
| O=C(NCCS(=O)(=O)N1CCN(c2ccccc2)CC1)C1CC1 | 14.1% |
| O=C(CCc1nnc(Cc2c[nH]c3ccccc23)o1)NCCC1CCCCO1 (stereo not drawn) | 17.1% |
| COc1ccc(S(=O)(=O)N2CCCCC2c2cc(C(=O)Nc3ccccc3)no2)cc1 (stereo not drawn) | 23% |
| COC(=O)N1CCCCC1c1cc(C(=O)Nc2ccccc2Cl)no1 (stereo not drawn) | -13.9% |
| Cc1ccc([C@H]2C[C@@H](n3cc(-c4ccc(F)cc4)nn3)[C@H](O)CN2C(=O)c2cccs2)cc1 | -9.7% |
| CCC(=O)N1CC[C@@H]2[C@@H](CO)Nc3ccc(-c4ccc(OC)cc4)cc3[C@@H]21 | -14% |
| O=C(O)c1ccc(CNC(=O)C2CCCN2C(=O)OCc2ccccc2)cc1 (stereo not drawn) | 1.02% |
| O=C(NCc1ccccc1)c1ccccc1 | -3.58% |
| Cc1ccc(OCc2nnc(SCc3cc(=O)[nH]c4ccccc34)n2-c2ccccc2)cc1 | -15.6% |
| CO[C@@H]1CN(C)C(=O)c2ccc(NC(=O)Nc3cc(F)ccc3F)cc2OC[C@@H](C)N(C(=O)c2ccccn2)C[C@H]1C | 17.2% [at 21 µM] |
| CC1=C(C(=O)N(C)C)CC(CC(=O)NC2CCCCC2)C(=O)N1Cc1ccc(C(C)(C)C)cc1 (stereo not drawn) | 17.7% |
| CN(CC(=O)Nc1cccc(F)c1)C(=O)c1ccccc1CCc1ccccc1 | -11.4% |

| SMILES | CPE protection (higher = active) |
| --- | --- |
| C[C@H](CO)N1C[C@H](C)[C@@H](CN(C)C(=O)C2CC2)Oc2cc(C#Cc3ccccc3)ccc2S1(=O)=O | -7.48% |
| COc1cc(C)ccc1OCc1cc(C(=O)NCCN2CCCC(O)C2)no1 (stereo not drawn) | 4.9% |
| Cc1cc(OCc2cc(C(=O)N(C)C(C)c3ccccn3)no2)cc(C)c1Cl (stereo not drawn) | -3.99% |
| Cc1c(C(=O)N2CCCC2)oc2ccc(Br)cc12 | -4.23% |
| C[C@@H]1CN([C@H](C)CO)C(=O)Cc2cc(NC(=O)CCCCCC(=O)Nc3ccccc3N)ccc2O[C@@H]1CN(C)Cc1ccc(C(F)(F)F)cc1 | -7.66% [at 16 µM] |
| Cc1ccc(S(=O)(=O)NC(=O)C2(C)CCN2C(=O)Cc2cccs2)cc1 (stereo not drawn) | -2.07% |
| C[C@H](NC(=O)c1ncn(Cc2ccccc2)c1C(=O)N[C@@H](C)c1ccccc1)c1ccccc1 | -10.4% |
| C[C@H](CO)N1C[C@H](C)[C@H](CN(C)C(=O)Nc2ccc(C(F)(F)F)cc2)OCCCC[C@H](C)Oc2ccc(NS(=O)(=O)c3ccc(F)cc3)cc2C1=O | 7.18% |
| O=S(=O)(c1ccc(F)cc1)N1CC[C@@H]2[C@H]1c1cc(-c3ccc(F)cc3)ccc1N[C@@H]2CO | -24% |
| CCC(=O)N1CC[C@@H]2[C@H](CO)Nc3ccc(-c4cccc(C#N)c4)cc3[C@@H]21 | 22.9% |
| COc1cccc(C(O)c2nc(-c3cc(F)cc(F)c3)cs2)c1 (stereo not drawn) | -22.6% |
| CC(NC(=O)CCc1ccccc1)c1ccc2c(c1)OCO2 (stereo not drawn) | 1.74% |
| CC(CNC(=O)Cn1ccc(NC(=O)OCc2ccccc2)nc1=O)c1ccccc1 (stereo not drawn) | -2.22% |
| CCCCCCN1CCN(C2CN(Cc3ccc(F)cc3)S(=O)(=O)C2)CC1 (stereo not drawn) | -15.2% |
| O=C(c1cnccn1)N1CC[C@@H]2[C@@H](CO)Nc3ccc(-c4ccccc4F)cc3[C@@H]21 | -9.44% [at 21 µM] |
| Nc1c(-c2ccccc2)nc2ncccn12 | 8.46% |
| CCOc1ccc(/C=N/NC(=O)c2ccccc2O)cc1CN1CC2CC(C1)c1cccc(=O)n1C2 (stereo not drawn) | -7.87% |
| CCCc1cc(=O)oc2c(C)c(OCC(=O)N3C[C@H]4C[C@@H](C3)c3cccc(=O)n3C4)ccc12 | -5.43% |
| COc1ccc(NS(=O)(=O)c2cccs2)cn1 | 5.62% |
| COc1cccc(OC)c1Nc1nc(C)nc2c1nnn2Cc1ccccc1Cl | -19.1% |
